The supplement of paper PMC10849652
Targets with a hit are over-represented here; the source holds about 7,900 in all. About 0.6% of all pairs of compound and target were hits. Values without a mark were called inactive.

Columns and labels:
Assay in all cases: log2 fold change, soluble protein after heating vs DMSO (PISA); higher = thermal stabilisation; K562 cells, 10 uM, 30 min; active = over 0.2 and 3.5 SD of the protein, either way, in both replicates (recomputed)
[1] = compound: C#Cc1cccc(Nc2ncnc3cc(OCCOC)c(OCCOC)cc23)c1 [erlotinib]
Method in brief: (§1)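 Values are thermal stability changes relative to control samples and are taken from duplicates. They are stated as log2 fold changes. Before quantification by TMTpro 16plex LC-MS/MS with equalised channel sums, K562 cells at 2×10^6 cells/mL were treated with 10 μM compound for 30 min, heated in aliquots for 3 min across 48°C-58°C, pooled, extracted in PBS with 0.5% NP-40 at 4°C, and centrifuged at 21,000xg for 90 min to give the soluble supernatant.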

[2] = compound: C/C(=N\NC(=O)C1=CC(=CC=C1)S(=O)(=O)N2CCOCC2)/C3=C(C=CC(=C3)Cl)O
Method in brief: as §1

[3] = compound: C1=CC(=C(C=C1Cl)C2=NC3=NC=CN=C3C(=N2)NC4=CC=NC=C4)F
Method in brief: as §1

[4] = compound: C1=CC(=CC=C1C2=NC3=C(N2)C=C(C=C3)C(=O)N)OC4=CC=C(C=C4)Cl
Method in brief: as §1

[5] = compound: C1=CC2=C(C=CC(=C2)/C=C\3/C(=O)NC(=NCC4=CC=CS4)S3)N=C1
Method in brief: as §1

[6] = compound: C1=CC2=NC=CN=C2C=C1/C=C/3\C(=O)NC(=O)S3
Method in brief: as §1

[7] = compound: C1=CC=C(C=C1)C2=NC(=C(N2)C3=CC=NC=C3)C4=CC(=C(C=C4)Cl)O
Method in brief: as §1

[8] = compound: C1=CC=C2C(=C1)C3=NNC4=CC=CC(=C43)C2=O
Method in brief: as §1

[9] = compound: C1CCN(C1)C(=O)NC2=CC=CC(=C2)NC3=NC=C(C(=N3)NCCC4=CN=CN4)Br
Method in brief: as §1

[10] = compound: C1CN(CCC1(CC2=CC=C(C=C2)Cl)N)C3=NC=NC4=C3C=CN4
Method in brief: as §1

Sequence of UniProt Q9Y5M8 (Q9Y5M8 whole entry, looked up): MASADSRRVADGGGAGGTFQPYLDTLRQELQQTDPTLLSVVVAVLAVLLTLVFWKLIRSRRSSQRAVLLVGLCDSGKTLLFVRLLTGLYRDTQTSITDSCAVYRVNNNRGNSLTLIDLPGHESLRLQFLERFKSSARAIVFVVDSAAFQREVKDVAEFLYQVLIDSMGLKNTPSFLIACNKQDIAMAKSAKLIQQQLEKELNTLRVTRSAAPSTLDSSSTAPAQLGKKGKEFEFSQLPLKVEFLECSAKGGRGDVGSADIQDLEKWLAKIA
Sequence of UniProt O15400 (O15400 whole entry, looked up): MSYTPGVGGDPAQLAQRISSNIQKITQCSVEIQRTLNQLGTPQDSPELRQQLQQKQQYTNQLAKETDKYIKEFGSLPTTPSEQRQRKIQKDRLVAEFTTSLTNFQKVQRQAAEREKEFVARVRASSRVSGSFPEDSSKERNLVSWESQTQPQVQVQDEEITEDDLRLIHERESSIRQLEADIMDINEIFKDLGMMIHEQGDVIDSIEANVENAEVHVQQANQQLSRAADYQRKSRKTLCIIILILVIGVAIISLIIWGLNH
Sequence of UniProt P27105 (P27105 whole entry, looked up): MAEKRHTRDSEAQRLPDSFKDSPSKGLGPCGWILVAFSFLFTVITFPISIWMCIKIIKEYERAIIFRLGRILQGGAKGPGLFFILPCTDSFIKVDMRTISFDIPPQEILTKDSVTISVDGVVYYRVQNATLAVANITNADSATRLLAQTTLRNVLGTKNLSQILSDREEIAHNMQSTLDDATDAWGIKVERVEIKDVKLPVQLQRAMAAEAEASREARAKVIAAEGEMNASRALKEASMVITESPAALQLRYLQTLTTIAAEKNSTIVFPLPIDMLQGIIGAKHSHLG
Sequence of UniProt Q9H254 (Q9H254 whole entry, looked up): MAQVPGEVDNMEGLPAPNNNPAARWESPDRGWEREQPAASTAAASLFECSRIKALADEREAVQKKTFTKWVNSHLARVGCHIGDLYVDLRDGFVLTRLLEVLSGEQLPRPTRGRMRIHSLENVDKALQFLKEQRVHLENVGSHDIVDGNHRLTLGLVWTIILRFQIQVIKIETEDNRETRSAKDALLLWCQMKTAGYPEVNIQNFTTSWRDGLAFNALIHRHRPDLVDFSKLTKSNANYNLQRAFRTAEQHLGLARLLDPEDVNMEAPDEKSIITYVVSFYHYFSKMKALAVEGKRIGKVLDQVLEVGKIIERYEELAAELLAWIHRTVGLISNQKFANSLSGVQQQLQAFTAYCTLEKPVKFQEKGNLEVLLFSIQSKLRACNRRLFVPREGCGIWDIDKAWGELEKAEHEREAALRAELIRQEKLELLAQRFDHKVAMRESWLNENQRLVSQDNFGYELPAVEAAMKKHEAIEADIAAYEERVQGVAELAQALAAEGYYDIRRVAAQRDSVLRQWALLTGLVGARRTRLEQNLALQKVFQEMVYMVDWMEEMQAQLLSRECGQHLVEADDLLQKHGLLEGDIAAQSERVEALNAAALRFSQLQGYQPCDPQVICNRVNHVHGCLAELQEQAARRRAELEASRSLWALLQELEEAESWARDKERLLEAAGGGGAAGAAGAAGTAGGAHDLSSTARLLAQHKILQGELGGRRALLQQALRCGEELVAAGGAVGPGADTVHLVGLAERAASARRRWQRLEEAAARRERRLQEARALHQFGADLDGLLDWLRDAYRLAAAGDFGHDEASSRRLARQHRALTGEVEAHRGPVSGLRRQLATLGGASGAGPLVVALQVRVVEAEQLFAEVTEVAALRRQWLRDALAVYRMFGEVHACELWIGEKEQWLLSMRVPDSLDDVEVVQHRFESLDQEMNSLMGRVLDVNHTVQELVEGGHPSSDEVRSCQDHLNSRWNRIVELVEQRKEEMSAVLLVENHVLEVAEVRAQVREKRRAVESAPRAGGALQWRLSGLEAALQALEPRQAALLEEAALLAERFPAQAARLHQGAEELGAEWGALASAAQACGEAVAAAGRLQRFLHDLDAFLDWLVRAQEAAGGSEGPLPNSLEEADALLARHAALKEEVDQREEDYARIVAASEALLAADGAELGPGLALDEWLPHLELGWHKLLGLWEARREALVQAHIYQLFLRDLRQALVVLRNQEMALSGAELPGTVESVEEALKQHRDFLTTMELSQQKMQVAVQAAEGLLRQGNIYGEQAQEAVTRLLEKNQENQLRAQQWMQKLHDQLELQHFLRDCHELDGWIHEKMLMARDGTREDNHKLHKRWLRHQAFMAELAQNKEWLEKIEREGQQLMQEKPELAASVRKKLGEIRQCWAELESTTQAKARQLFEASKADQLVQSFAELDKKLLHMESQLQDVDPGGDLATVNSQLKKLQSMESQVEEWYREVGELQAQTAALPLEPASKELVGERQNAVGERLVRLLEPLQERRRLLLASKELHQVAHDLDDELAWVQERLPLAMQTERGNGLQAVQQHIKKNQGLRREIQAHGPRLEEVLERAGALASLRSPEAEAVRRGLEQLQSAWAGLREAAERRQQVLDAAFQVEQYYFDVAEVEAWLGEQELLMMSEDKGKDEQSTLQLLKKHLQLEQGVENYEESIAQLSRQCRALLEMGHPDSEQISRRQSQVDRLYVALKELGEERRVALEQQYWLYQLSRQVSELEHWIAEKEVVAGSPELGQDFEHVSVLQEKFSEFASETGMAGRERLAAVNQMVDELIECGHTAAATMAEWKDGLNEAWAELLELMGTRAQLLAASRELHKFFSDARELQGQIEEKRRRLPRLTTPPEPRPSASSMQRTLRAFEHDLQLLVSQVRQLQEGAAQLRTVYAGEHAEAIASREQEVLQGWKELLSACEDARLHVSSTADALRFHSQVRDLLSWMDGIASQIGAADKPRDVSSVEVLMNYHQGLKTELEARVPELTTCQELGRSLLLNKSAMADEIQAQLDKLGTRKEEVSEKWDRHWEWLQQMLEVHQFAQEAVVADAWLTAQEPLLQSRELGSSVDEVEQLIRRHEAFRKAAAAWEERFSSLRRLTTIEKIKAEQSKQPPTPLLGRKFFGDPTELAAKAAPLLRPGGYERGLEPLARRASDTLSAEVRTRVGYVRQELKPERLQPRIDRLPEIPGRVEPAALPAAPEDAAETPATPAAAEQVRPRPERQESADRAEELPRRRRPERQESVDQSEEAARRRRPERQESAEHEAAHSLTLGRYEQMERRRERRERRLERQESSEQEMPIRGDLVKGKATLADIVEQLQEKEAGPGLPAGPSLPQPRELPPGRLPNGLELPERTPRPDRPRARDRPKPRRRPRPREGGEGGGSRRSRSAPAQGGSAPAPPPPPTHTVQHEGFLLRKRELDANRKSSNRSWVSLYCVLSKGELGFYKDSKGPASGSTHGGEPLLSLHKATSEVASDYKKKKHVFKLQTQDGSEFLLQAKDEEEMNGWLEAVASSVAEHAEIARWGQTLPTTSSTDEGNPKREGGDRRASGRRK
Sequence of UniProt O95149 (O95149 whole entry, looked up): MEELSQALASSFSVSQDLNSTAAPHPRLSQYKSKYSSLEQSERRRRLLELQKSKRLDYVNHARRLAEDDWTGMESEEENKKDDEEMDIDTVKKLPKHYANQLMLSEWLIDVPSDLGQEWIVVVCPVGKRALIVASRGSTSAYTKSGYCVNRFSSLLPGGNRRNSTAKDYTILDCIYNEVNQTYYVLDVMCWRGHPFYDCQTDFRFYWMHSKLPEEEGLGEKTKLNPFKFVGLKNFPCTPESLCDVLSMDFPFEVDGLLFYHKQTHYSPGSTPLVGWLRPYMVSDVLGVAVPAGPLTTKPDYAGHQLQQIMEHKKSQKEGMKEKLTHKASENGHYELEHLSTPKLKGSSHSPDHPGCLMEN
Sequence of UniProt P30626 (P30626 whole entry, looked up): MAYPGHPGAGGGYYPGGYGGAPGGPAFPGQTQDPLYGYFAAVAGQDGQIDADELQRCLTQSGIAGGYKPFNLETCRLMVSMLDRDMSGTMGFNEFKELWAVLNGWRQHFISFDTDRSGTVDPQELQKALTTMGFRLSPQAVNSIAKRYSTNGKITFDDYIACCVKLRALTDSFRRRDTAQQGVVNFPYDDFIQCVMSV
Sequence of UniProt Q16594 (Q16594 whole entry, looked up): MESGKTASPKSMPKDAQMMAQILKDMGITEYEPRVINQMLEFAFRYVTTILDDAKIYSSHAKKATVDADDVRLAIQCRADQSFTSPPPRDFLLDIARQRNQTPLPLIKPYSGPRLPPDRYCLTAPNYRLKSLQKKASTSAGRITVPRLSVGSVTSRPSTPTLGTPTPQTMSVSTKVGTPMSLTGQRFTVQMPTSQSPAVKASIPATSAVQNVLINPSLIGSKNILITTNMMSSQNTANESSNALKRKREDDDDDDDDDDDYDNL
Sequence of UniProt Q15833 (Q15833 whole entry, looked up): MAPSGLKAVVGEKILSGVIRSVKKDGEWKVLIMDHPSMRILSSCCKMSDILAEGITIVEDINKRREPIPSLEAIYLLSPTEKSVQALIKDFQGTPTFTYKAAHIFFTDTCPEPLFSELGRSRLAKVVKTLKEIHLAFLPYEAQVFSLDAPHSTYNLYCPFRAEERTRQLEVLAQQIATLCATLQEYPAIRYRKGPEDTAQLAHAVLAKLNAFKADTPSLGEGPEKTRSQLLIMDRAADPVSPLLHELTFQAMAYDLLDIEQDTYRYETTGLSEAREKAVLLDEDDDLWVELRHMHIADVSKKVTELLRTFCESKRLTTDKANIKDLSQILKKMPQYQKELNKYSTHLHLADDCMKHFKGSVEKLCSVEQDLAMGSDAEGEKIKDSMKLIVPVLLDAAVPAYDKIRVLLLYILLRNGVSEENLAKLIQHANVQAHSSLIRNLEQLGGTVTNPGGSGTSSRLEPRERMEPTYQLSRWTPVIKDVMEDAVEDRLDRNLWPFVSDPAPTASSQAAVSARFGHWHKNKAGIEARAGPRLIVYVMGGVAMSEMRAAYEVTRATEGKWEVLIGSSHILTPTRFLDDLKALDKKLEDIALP
Sequence of UniProt Q9UNL2 (Q9UNL2 whole entry, looked up): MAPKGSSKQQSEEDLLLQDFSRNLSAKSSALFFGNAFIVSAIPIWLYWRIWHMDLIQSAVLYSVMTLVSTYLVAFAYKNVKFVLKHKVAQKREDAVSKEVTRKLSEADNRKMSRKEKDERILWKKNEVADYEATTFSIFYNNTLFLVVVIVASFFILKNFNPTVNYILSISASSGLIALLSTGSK

Target | log2 fold change [1] | log2 fold change [2] | log2 fold change [3] | log2 fold change [4] | log2 fold change [5] | log2 fold change [6] | log2 fold change [7] | log2 fold change [8] | log2 fold change [9] | log2 fold change [10]
SNX1 (UniProt Q13596) | 0.048 | 0.034 | 0.009 | 0.055 | 0.005 | -0.035 | -0.024 | -0.118 | 0.017 | -0.03
TLK2 isoform 2 (UniProt Q86UE8) | 0 | 0.008 | 0.04 | 0.074 | -0.041 | -0.016 | 0.064 | 0 | 0.017 | -0.048
SUPT16H (UniProt Q9Y5B9) | 0.177 | 0.25 | 0.091 | -0.012 | 0.155 | 0 | 0.064 | 0.098 | -0.098 | -0.011
TIMM10 (UniProt P62072) | -0.109 | -0.021 | 0.137 | -0.011 | 0.044 | 0.051 | 0.072 | 0.029 | -0.014 | -0.016
TJP2 isoform 7 (UniProt Q9UDY2) | 0.116 | 0.06 | -0.042 | 0.006 | 0.029 | -0.201 | 0.008 | -0.006 | -0.08 | 0.001
STAT6 (UniProt P42226) | 0.082 | 0.061 | 0.12 | 0.018 | 0.022 | -0.032 | 0.025 | -0.026 | -0.063 | 0.04
SRPRB (UniProt Q9Y5M8) | -0.015 | 0.106 | 0.122 | -0.018 | 0.045 | -0.036 | 0.089 | 0.024 | -0.006 | 0.017
SLC27A2 (UniProt O14975) | 0 | 0.057 | 0.054 | 0.032 | 0.101 | 0.005 | 0.108 | 0.018 | -0.001 | 0.035
SMARCE1 (UniProt Q969G3) | 0.101 | 0.04 | 0.017 | 0 | 0.009 | 0 | 0.001 | -0.057 | 0.075 | -0.127
SPTBN1 (UniProt Q01082) | 0.003 | 0.067 | -0.065 | 0.011 | 0.03 | 0.046 | 0.021 | -0.055 | -0.067 | -0.071
STXBP2 isoform 3 (UniProt Q15833) | 0.088 | 0.139 | -0.109 | -0.049 | 0.096 | -0.004 | 0.05 | 0.026 | -0.058 | -0.166
SRI (UniProt P30626) | -0.042 | 0.113 | 0.322 | 0.025 | 0.09 | 0.121 | 0.185 | 0.016 | -0.037 | -0.041
SNX2 (UniProt O60749) | 0.043 | 0.075 | 0.002 | 0.041 | 0.067 | -0.059 | -0.057 | -0.049 | 0.006 | -0.013
TARS2 (UniProt Q9BW92) | 0.042 | -0.721 (active) | 0.021 | 0.003 | 0.086 | 0.038 | -0.03 | 0.003 | 0.001 | -0.058
TAF9 (UniProt Q16594) | -0.007 | -0.003 | -0.036 | 0.014 | -0.027 | 0.019 | -0.04 | -0.032 | -0.024 | 0.02
SQSTM1 (UniProt Q13501) | -0.058 | -0.008 | 0.101 | 0.037 | -0.017 | 0.108 | -0.004 | 0.02 | -0.135 | -0.045
SNX11 (UniProt Q9Y5W9) | 0.034 | -0.029 | 0.035 | 0.037 | -0.048 | -0.028 | -0.035 | -0.042 | -0.079 | 0.071
SMAP2 (UniProt Q8WU79) | -0.044 | 0.13 | -0.005 | -0.032 | -0.029 | 0.019 | -0.015 | 0.017 | -0.086 | 0.038
SP100 isoform 4 (UniProt P23497) | 0.011 | 0.044 | 0.037 | 0.022 | -0.071 | 0.063 | 0.033 | -0.05 | -0.001 | 0.035
STOM (UniProt P27105) | -0.027 | -0.087 | -0.011 | 0.1 | 0.054 | 0.04 | -0.188 | -0.038 | 0.004 | -0.079
STK25 (UniProt O00506) | 0.081 | 0.011 | 0.062 | -0.009 | 0.021 | 0.041 | -0.025 | -0.007 | 0.026 | 0.011
SRP72 (UniProt O76094) | 0.044 | 0.105 | -0.072 | -0.054 | 0.066 | 0.001 | 0.005 | -0.052 | -0.005 | -0.194
SNUPN (UniProt O95149) | -0.091 | 0.032 | 0.136 | -0.019 | 0.069 | 0.037 | -0.085 | -0.053 | 0.024 | -0.061
SLIRP (UniProt Q9GZT3) | 0.019 | 0.205 | 0.27 | -0.014 | 0.067 | 0.093 | 0.023 | -0.187 | -0.013 | -0.028
TGFBI (UniProt Q15582) | 0.003 | -0.018 | 0.054 | 0.009 | 0.132 | 0.034 | 0.009 | -0.133 | -0.037 | 0.029
SSR3 isoform 2 (UniProt Q9UNL2) | 0.019 | 0.054 | -0.013 | -0.003 | -0.187 | 0.037 | 0.006 | 0.028 | -0.119 | -0.011
TGFBRAP1 (UniProt Q8WUH2) | 0.064 | 0.217 | -0.046 | -0.119 | 0.084 | 0.062 | 0.194 | 0.121 | -0.06 | -0.053
SPTBN4 (UniProt Q9H254) | 0.29 | 0 | -0.045 | 0.078 | 0.066 | -0.027 | 0.035 | 0.061 | 0.066 | -0.05
STX7 (UniProt O15400) | 0.02 | -0.029 | 0.02 | 0.021 | -0.02 | 0.02 | -0.009 | -0.007 | 0 | 0.056
